# TDP1 inh: qHTS Assay for Inhibitors of Tyrosyl-DNA Phosphodiesterase (TDP1); Potency, µM (highest dose often 130 µM), actives largely listed as inhibitors; 0.28% of 350,000 active; recombinant TDP1, AlphaScreen DNA substrate cleavage; Tyrosyl-DNA phosphodiesterase 1 (Homo sapiens), Q9NUW8; further: nearly all actives have a fitted effect of over 40% in size
# Target sequence (Q9NUW8 whole entry, looked up): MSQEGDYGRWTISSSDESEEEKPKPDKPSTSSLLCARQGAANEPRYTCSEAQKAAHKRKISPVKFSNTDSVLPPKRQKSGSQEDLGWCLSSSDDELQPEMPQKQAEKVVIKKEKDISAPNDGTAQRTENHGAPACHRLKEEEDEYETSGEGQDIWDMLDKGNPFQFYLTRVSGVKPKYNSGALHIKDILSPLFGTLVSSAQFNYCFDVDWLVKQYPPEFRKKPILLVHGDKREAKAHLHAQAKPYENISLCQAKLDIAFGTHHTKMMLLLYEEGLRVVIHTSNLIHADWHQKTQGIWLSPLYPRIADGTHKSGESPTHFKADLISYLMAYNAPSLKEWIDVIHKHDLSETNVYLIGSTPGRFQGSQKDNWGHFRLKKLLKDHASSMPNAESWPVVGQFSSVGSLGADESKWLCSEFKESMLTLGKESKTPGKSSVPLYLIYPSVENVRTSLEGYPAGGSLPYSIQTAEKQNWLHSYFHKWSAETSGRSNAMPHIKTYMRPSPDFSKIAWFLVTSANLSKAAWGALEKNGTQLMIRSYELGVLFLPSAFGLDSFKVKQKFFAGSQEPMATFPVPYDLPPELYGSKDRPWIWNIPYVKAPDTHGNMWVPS
#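 E. coli-derived human Tdp1, 1 nM final. Cpd preinc 15 min RT; substrate 15 nM final, 5 min RT; AS bead mix 10 ug/ml final, 10 min RT. Signal loss = tyrosine-FITC cleavage. No-enzyme wells = max signal.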
# CtBP-E1A inh: qHTS Assay for Inhibitors of the CtBP/E1A Interaction. AID 651724, 2012. activity change, % (concentration not given with the values). CtBP / adenovirus E1A interaction (AlphaScreen). AlphaScreen GST-E1A/His-CtBP binding, 1536-well; stronger effect = lower value. 0.49% of 340,000 active; in the data active means activity change below about -65%; inconclusive means mostly about -30% to -63%
#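 AlphaScreen with 125 nM GST-E1A and 125 nM His-CtBP (5X stocks) in Tris pH 8.0, 300 mM NaCl, BSA, Tween 20, TCEP. Compounds preincubated 2 h at 37 deg C, then glutathione donor/nickel acceptor beads added for 1 h at 37 deg C in dark.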
# IL-1B inflam inh: qHTS for Inhibitors of Inflammasome Signaling: IL-1-beta AlphaLISA Primary Screen; activity change, % at 57.5 µM; AID 743279, 2014; THP-1 LPS/ATP IL-1B secretion, AlphaLISA, 16 h; stronger effect = lower value; 4.7% of 360,000 active; in the data active means activity change below about -50%; inconclusive means mostly about -30% to -49%
#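 Secreted IL-1B measured by AlphaLISA bead assay after 16 h compound exposure of THP-1 cells; compounds (final up to 57.5 uM) added 1 h before LPS (250 ng/mL) and ATP (1.25 mM) stimulation; lower signal means less secretion.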
# TDP1 cell CPT: qHTS for Inhibitors of human tyrosyl-DNA phosphodiesterase 1 (TDP1): qHTS in cells in presence of CPT. chicken DT40 Tdp1-/-;hTDP1 cells + 20 nM CPT, ATP luminescence, 48 h. Potency, µM (doses to about 46.2 µM), actives largely listed as inhibitors. 12% of 420,000 active. AID 686979, 2013; further: nearly all actives have a fitted effect of over 55% in size
#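 Chicken DT40 Tdp1-/- cells stably complemented with human TDP1 were seeded at 400 cells/well in medium containing 20 nM camptothecin, exposed to pin-transferred compounds, and grown at 37 °C for at least 48 hr. Viability was read as ATP luminescence.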
# Six1-Eya2 inh: qHTS Assay for Inhibitors of the Six1/Eya2 Interaction; 0.56% of 360,000 active; AlphaScreen GST-Six1/His-Eya2 binding, biochemical; stronger effect = lower value; AID 651725, 2012; activity change, % (no concentration beside the values); in the data active means activity change below about -65%; inconclusive means mostly about -30% to -63%
#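 Compounds are tested against tagged Six1 and Eya2 proteins bridged by glutathione donor and nickel acceptor beads; after a one-hour incubation at 37 °C without light, AlphaScreen emission is recorded.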
# DT40 TDP1 no CPT: qHTS for Inhibitors of human tyrosyl-DNA phosphodiesterase 1 (TDP1): qHTS in cells in absence of CPT; DT40 Tdp1-/- hTDP1 cells, no CPT, ATP luminescence, 48 h; Potency, µM (doses to about 46.2 µM), actives largely listed as inhibitors; 15% of 420,000 active; AID 686978, 2013; further: nearly all actives have a fitted effect of over 55% in size
#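 Cells were dispensed at 400 per well, compounds added by pin tool, plates incubated ≥48 hr at 37 °C, then CellTiter-Glo added for 30 min at room temperature before luminescence reading. Line: DT40 Tdp1-/- complemented with hTDP1; camptothecin omitted.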
# Numbers stand for hits; 0 = inactive; ? = inconclusive; - = no result given; [ ] = another dose, or the depositor's remark. Most compounds without a hit are left out; they make up all but 18% or so of the library. Unless noted, the call rests on the fitted dose curve; in most records, active means well fitted curve in the direction sought with a large enough effect; inconclusive means small, poorly fitted or top-dose-only effect, or another doubt; inactive means no such curve, though single readings can be large; an effect the other way counts as inactive or inconclusive.
SMILES,TDP1 inh,CtBP-E1A inh,IL-1B inflam inh,TDP1 cell CPT,Six1-Eya2 inh,DT40 TDP1 no CPT
COc1cc2c(C(=O)c3ccccc3)c3c4c(cc(OC)c(OC)c4c2cc1OC)CCN3C,0,-,-,0,-,?
Cc1cccc(NC(=O)CCc2nc3sc4c(c3c(=O)[nH]2)CCCC4)n1,-,?,0,?,?,18µM
CC(=O)c1c(C)[nH]c(C(=O)N2CCN(c3cc(Cl)ccc3C)CC2)c1C,0,0,0,10µM,0,5.8µM
CCC(C)N(C(=O)COc1ccccc1C#N)C1CCS(=O)(=O)C1 (stereo not given),-,0,0,0,0,0
CC(O)(c1ccccc1)c1nc(-c2ccccc2)cs1 (stereo not given),-,0,0,21µM,0,?
CC(C)(O)CN(C(=O)c1ccccc1)C1CCCCC1,-,0,0,0,0,0
CCn1c(=O)c2cc(C(=O)NC(C)C)sc2c2ccccc21,-,0,0,?,0,?
COc1ccc(CCN(C)CCC(=O)Nc2cc(C)ccc2C)cc1OC,0,0,0,?,0,0
C=C(C1=CCN(S(=O)(=O)C(C)(C)C)[C@H]1CCO)c1ccccc1,-,0,0,?,0,16µM
CCCCC[C@H](C)N1C[C@H](COCc2ccccc2)Oc2cc(N3CCC[C@H]3COC)ccc2S1(=O)=O,-,0,0,?,0,18µM
Cc1ccc(C2c3[nH]c4ccccc4c3CCN2C(=O)c2ccc(N(C)C)cc2)cc1 (stereo not given),0,-,-,20.6µM,-,20.6µM
CCCOc1ccc(CNC(=O)c2ccc3c(c2)N(Cc2ccccc2)CCS3)cc1,0,-,-,?,-,18.4µM
COc1cc(NC(=O)c2cc(C)on2)cc(C(=O)Nc2cccc(C(F)(F)F)c2)c1,0,0,0,?,0,?
CCOc1ccc(C2C(C#N)=C(C)NC3=C2C(=O)c2ccccc23)cc1 (stereo not given),0,0,0,20.6µM,0,14.6µM
Cc1ccc(C)c(NC(=O)CN(C)C(=O)c2cc(S(=O)(=O)N3CCOCC3)ccc2N2CCCC2)c1,0,0,0,0,0,0
C=CCNc1nc(Nc2ccc([N+](=O)[O-])cc2)nc(OC)n1,0,-,0,0,0,?
O=C(Nc1ccc(S(=O)(=O)NC2=NCCCCC2)cc1)c1ccc([N+](=O)[O-])s1,-,0,-57.0,5.17µM,0,10.3µM
CC(=O)N1CCN(C(=O)COc2ccc3oc4c(c3c2)CCCC4)CC1,-,0,0,0,0,0
COC(=O)c1ccc(COc2ccc(C(=O)c3ccccc3)cc2)o1,0,0,0,?,0,?
CCC(=O)N1c2ccc(S(=O)(=O)CCC(=O)Nc3nccs3)cc2CC1C (stereo not given),0,0,0,?,0,?
Cc1ccccc1-c1nc2ccccc2c(=O)o1,-,0,0,?,0,16µM
Fc1ccccc1Nc1nc(N2CCOCC2)nc(N2CCOCC2)n1,-,0,0,21µM,0,?
COCC(=O)NCc1ccc2c(c1)OCO2,0,0,0,0,0,0
CCN(Cc1ccccc1)C(=O)C1CCN(Cc2sccc2C)CC1,0,0,0,0,0,0
CCOC(=O)c1nnn(CC(=O)N2N=C(c3ccccc3)CC2c2ccccc2)c1C(=O)OCC (stereo not given),0,0,0,?,0,18.4µM
SMILES,TDP1 inh,CtBP-E1A inh,IL-1B inflam inh,TDP1 cell CPT,Six1-Eya2 inh,DT40 TDP1 no CPT
CC(=O)c1ccc(OCc2cc(C(=O)N3CCN(c4ccccc4)CC3C)no2)cc1 (stereo not given),0,0,?,?,0,18.4µM
N#C/C(=C\c1ccc(N2CCOCC2)o1)c1ccccc1,0,0,-84,10µM,0,?
CCOC(=O)c1sc(=S)n(Cc2ccccc2)c1C,0,0,0,0,0,0
O=C(CC(c1ccccc1)c1ccccc1O)NCc1ccccc1 (stereo not given),0,0,0,0,0,?
CCOc1cc(N2CCOCC2)c(OCC)cc1NC(=O)c1cc(-c2ccco2)nc2ccccc12,0,0,0,?,0,23.1µM
CCCCNC(=O)C1(C)CCN1Cc1cccc2c(OC)cc(C(=O)OCC)cc12 (stereo not given),-,0,?,?,0,13µM
CCN(CC)S(=O)(=O)c1ccc(/C=C/C(=O)Nc2ccc(F)cc2F)cc1,0,-,0,?,0,13µM
CCn1c(CSc2nc3ccccc3s2)n[nH]c1=S,0,0,0,?,0,?
N=c1oc2cc(O)ccc2cc1C(=O)Nc1ccc(F)cc1,-,0,-56,?,0,?
Cc1ccc(NC(=O)c2ccccc2-c2ccc(C(F)(F)F)cc2)cc1S(=O)(=O)N1CCOCC1,0,0,0,?,0,14.6µM
CC(C)C(CO)N1CCN(Cc2ccccc2)CCC1=O (stereo not given),-,0,0,0,0,0
Cc1cccc(NC(=O)CSc2nc3ccccc3nc2N2CCCC2)c1,-,0,?,?,0,?
CCOc1ccc(CCN2C(=O)C(=O)N([C@@H](CC(C)C)CN3CCC[C@@H]3CN3C(=O)C(=O)NC[C@@H]3CC(C)C)C[C@@H]2Cc2ccccc2)cc1,-,0,0,?,0,?
CC1Cc2ccccc2N1C(=O)COC(=O)/C=C/c1cccc(F)c1 (stereo not given),0,-90,0,0,0,0
COc1ccccc1CNC(=O)c1ccc(-c2ccccc2Cl)o1,0,-,0,?,0,?
c1ccc(OCCN2CCOCC2)cc1,-,0,0,0,0,0
CCOc1ccccc1NC(=O)C1CCN(S(=O)(=O)c2ccccc2)CC1,-,-,-,0,-,0
Cc1c(C(=O)N2CCC(C)CC2)c(S(=O)(=O)NCc2ccccc2)c(C)n1C,0,-,-,0,-,0
Cc1cc(-c2nn(-c3ccccc3F)cc2CN2CCN(c3ccccn3)CC2)c(C)s1,0,0,?,13µM,0,12µM
CCN(c1ccc(NC(=O)CCc2nc3sc4c(c3c(=O)[nH]2)CCCC4)cc1)C(C)C,0,0,0,29µM,0,23µM
CC(C)C[C@H]1CNC(=O)C(=O)N1CC1CCN(CCc2ccccc2)CC1,-,0,0,0,0,0
CCN1CCCC1CN(Cc1cc2ccc(C)cc2[nH]c1=O)C(=S)Nc1cccc(OC)c1 (stereo not given),0,0,-77.0,?,0,29.1µM
COc1ccc2oc(C(=O)N3CCCc4ccccc43)c(C)c2c1,0,0,0,?,0,?
